Reference: PubChem BioAssay
Active and inactive are the calls of the source.

Assays:
[1] = test system: XIP peptide (Xip251-270) binding; test: XIP fragment 251-270 binding compounds – biochemical, small-molecule microarray, fluorescence 635/667 nm, 0.1 µg/mL protein, primary screen (AID 1182); settings: fluorescent protein binding, 635 nm, higher = more signal, called active from +8 up or from −8 down
XIP peptide (Xip251-270) = test: compounds binding XIP fragment 251-270 – biochemical, small-molecule microarray, fluorescence 635/667 nm, 0.5 µg/mL protein, primary screen (AID 1183); settings: fluorescence 635 nm, higher = more signal
[2] = blood-stage malaria parasite viability loss – strain 3D7, DAPI fluorescence, 100 nL, primary screen (AID 1184);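 note: parasites grown inside human red blood cells in medium with human serum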; settings: P. falciparum 3D7 growth, 3 d, higher = more signal
[3] = target: Homeobox protein Hox-A13 (Mus musculus) (UniProt Q62424); test: disruptors of Hoxa13 oligonucleotide interaction – biochemical, fluorescence polarization, labeled oligonucleotide, primary screen (AID 1185); settings: Hoxa13:DNA binding, 15 min, higher = more signal, called active from +8 up or from −8 down
Homeobox protein Hox-A13 (Mus musculus), sequence (Q62424 whole entry, looked up): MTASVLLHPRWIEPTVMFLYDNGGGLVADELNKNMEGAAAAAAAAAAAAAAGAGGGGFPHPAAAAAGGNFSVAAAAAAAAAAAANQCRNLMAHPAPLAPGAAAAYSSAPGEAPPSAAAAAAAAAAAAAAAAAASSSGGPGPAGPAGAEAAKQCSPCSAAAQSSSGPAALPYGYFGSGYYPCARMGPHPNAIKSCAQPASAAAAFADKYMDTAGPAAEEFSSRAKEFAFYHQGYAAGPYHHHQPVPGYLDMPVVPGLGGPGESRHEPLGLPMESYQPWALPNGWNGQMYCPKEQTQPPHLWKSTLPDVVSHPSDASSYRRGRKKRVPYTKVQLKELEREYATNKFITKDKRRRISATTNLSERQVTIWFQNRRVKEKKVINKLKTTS

Row | Compound | composite z-score [1] | composite z-score (XIP peptide (Xip251-270)) | z-score [2] | z-score [3]
1 | CC1(C)O[C@H]2O[C@H]([C@H](O)CON=C3[C@H]4CCn5c(=O)n(-c6ccccc6)c(=O)n5[C@H]4[C@H](O)[C@@H]4O[C@H]34)[C@H](O)[C@H]2O1 | 0.469 (inactive) | -0.0051 | -0.511 | -0.437 (inactive)
2 | CO[C@H]1COC(=O)CCC[C@H](C)[C@H](OC)COC(=O)CC=C[C@@H]1C | 0.239 (inactive) | 0.0648 | -0.116 | -0.695 (inactive)
3 | CON=C(C)CCC(=O)OC[C@H]1O[C@H](C#Cc2ccccc2)C=C[C@@H]1Oc1ccc(C)cc1 | 0.177 (inactive) | 0.627 | -0.306 | -4.45 (inactive)
4 | COc1ccc(COC(=O)NN=C2C[C@@H](O)[C@@H](O)[C@@H]3[C@@H]4C(=O)N([C@@H](C)c5ccccc5)C(=O)[C@@H]4CC[C@H]23)cc1 | -0.153 (inactive) | -0.273 | -0.981 | -3.73 (inactive)
5 | CON(C)C(=O)c1nnc2c(n1)[nH]c1ccccc12 | -0.132 (inactive) | 0.755 | 0.763 | 0.447 (inactive)
6 | CC(=O)OC[C@H]1O[C@@H](ON=C(C)C)[C@H](OC(C)=O)[C@@H](OC(C)=O)[C@@H]1OC(C)=O | -0.0542 (inactive) | -0.245 | 0.213 | -0.383 (inactive)
7 | COc1ccc(COC(=O)NN=C2C[C@@H](O)[C@@H](O)[C@@H]3[C@@H]4C(=O)N([C@@H](C)c5ccccc5)C(=O)[C@@H]4CC[C@@H]23)cc1 | -0.216 (inactive) | 0.0452 | -0.503 | -2.18 (inactive)
8 | CC(=O)OC[C@H]1O[C@H](CCON=C(C)CCN2CCCc3nc(C)c(C)cc32)C=C[C@@H]1OC(C)=O | 0.36 (inactive) | 0.651 | -1.47 | -6.43 (inactive)
